Reference: PubChem BioAssay AID1645854 (Buhrlage Lab, Dana-Farber Cancer Institute and Novartis …, 2021)
Hit rate of the full screen: of about 47,000 compounds, about 140 (0.3%) were called active. What follows is part of a selection rich in actives, with near analogues and random picks from the rest. Values without a mark were called inactive. Cut-off read from the data, not from the text of the source: active = inhibition above about 30%; inactive = the rest.

Biological target: Ubiquitin carboxyl-terminal hydrolase 7 (Homo sapiens) (UniProt Q93009)
Sequence (Q93009 whole entry, looked up): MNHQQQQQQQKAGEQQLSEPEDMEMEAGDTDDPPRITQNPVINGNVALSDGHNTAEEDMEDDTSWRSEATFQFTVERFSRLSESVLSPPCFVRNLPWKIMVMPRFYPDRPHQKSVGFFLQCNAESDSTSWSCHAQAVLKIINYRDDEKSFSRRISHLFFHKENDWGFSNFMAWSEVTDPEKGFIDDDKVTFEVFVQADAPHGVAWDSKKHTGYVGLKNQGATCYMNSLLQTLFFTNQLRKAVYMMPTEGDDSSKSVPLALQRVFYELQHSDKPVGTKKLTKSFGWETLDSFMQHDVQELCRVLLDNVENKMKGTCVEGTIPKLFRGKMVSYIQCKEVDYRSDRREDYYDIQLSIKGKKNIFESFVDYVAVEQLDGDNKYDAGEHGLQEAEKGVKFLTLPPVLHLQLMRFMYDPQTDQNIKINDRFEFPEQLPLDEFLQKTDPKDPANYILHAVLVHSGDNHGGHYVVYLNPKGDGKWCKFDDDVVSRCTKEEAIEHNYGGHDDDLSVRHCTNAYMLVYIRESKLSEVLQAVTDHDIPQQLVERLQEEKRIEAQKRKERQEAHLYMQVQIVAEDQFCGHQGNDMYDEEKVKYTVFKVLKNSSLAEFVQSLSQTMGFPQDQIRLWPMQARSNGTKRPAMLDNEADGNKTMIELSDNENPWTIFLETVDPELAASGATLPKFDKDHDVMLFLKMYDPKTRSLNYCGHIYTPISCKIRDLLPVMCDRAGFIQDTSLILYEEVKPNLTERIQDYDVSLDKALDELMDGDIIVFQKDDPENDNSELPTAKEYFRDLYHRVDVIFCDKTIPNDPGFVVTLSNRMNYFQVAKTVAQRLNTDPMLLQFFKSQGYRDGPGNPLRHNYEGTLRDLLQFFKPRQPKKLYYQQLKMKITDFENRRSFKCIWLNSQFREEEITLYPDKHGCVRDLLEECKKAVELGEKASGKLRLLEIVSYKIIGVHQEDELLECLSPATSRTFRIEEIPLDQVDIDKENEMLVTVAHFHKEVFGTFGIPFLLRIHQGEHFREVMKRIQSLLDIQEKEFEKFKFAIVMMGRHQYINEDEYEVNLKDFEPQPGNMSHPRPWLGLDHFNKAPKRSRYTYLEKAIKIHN
Experiment: inhibitors of human USP7 deubiquitinase (AID 1645854)
Settings: purified USP7, Ub-rhodamine cleavage fluorescence; at 20 µM; hits give high values

Structure (SMILES) | inhibition
O=C(NCc1ccc2c(c1)OCO2)C1(c2ccc(Cl)cc2)CCCC1 | -12.3%
CSc1cccc(NC(=O)CCn2c(=O)c3cccn3c3ccccc32)c1 | 5.36%
O=C(CCN1CCOC(Cn2cncn2)C1)N1CCCCC1 (stereo unspecified) | 1.57%
Cn1c(CNC(=O)c2ccc(=O)[nH]c2)nc2ccccc21 | 3.71%
Cn1cncc1-c1cncc(CC2CCCN(S(C)(=O)=O)C2)n1 (stereo unspecified) | 0.0473%
CN(C)CCNC(=O)c1ccc2c(c1)nc1n2CCN(C2CCCCC2)C1=O | -3.11%
Cc1ccc(NC(=O)N2CCN3CCCCC3C2)c(C)c1 (stereo unspecified) | -0.822%
O=C(COc1cccc2ccc(N3CCC(Cc4ccccc4)CC3)nc12)Nc1cccc(F)c1 | 5.1%
CN1C(=O)OC2(CCN(S(=O)(=O)c3ccccc3)CC2)c2ccccc21 | 4.14%
Cc1cc(C)nc(SCc2nnc(Nc3ccccc3)s2)n1 | 0.95%
O=C(Nc1cccc(S(=O)(=O)N2CCCCCC2)c1)c1ccc(N2CCOCC2)c([N+](=O)[O-])c1 | 8.97%
COCCNc1nn2c(-c3ccc4ccccc4c3)cnc2s1 | 1.48%
COc1ccc(OC)c(-c2cc(C(=O)N3C[C@@H]4C[C@@]5(C)[C@H](CCC[C@@H]35)N4)[nH]n2)c1 | 1.2%
O=C(NCc1ccncc1)c1nc(-c2ccc(N3CCCCC3)nc2)no1 | -95.1%
O=C(NCc1ccc(Cl)cc1)C1CCN(c2nccn3nc(-c4ccccc4)cc23)CC1 | -35.4%
Cc1cnc(C2COCCN2C(=O)c2c(C(C)C)noc2C)[nH]1 (stereo unspecified) | 4.99%
CCOC(=O)Nc1cc(C)nn1-c1ncnc2c1cnn2-c1ccc(F)cc1 | 0.0906%
CC1(C)C(=O)Nc2ccc(S(=O)(=O)NCc3ccc(F)cc3)cc21 | 1.68%
COc1c(O)c2c3c(c1O)C(=O)[C@@]1(O)C(=C3C(C)=CC2=O)O[C@@H](C)C1(C)C | -76.3%

Structure (SMILES) | inhibition
CCCNC(=O)c1nc2c(o1)CN(CC1CC1)C2 | 0.464%
Cc1cccc(S(=O)(=O)N(CC(=O)N(C)Cc2ccccc2)Cc2ccccc2)c1 | -0.03%
COc1ccc(Cl)cc1NC(=O)C1CC(=O)NC(Nc2ccccc2)=N1 (stereo unspecified) | -1.4%
COc1cc2c(c(OC)c1OC)-c1ccc(N3CCN(Cc4ccccc4)CC3)c(=O)cc1[C@@H](NC(C)=O)CC2 | -1.92%
Cc1cccc(N2CCN(C(=O)c3nc4cccnc4n(C)c3=O)CC2)c1C | -13.2%
CC1(C)Cc2c(c(-c3ccco3)nc3sc4c(SCCCc5ccccc5)ncnc4c23)CO1 | 56.7% (active)
Cc1cc(O)c(=O)cc2c1C[C@H]1CC(C)(C)/C=C/C[C@@]3(C)Oc4cc(=O)c(O)cc(C)c4C[C@@H]3C[C@H](O)[C@]1(C)O2 | 32.8% (active)
Cc1ccc(-c2nc(Cn3nnc(C(=O)O)c3C)c(C)o2)cc1 | 1.5%
COc1ccc(-c2nonc2NC(=O)Cc2ccccc2)cc1OC | -0.82%
COc1ccc(C(=O)Nc2ccccc2N2CCOCC2)cc1S(=O)(=O)N(C)Cc1ccccc1 | 2.61%
COc1ccc(C2CC(=O)n3nc(-c4cccc(C)c4)nc3S2)cc1 (stereo unspecified) | 0.741%
CCCn1nccc1C(=O)NC[C@H]1C[C@@]2(C)[C@@H](O)CCCC[C@H]2N1C(C)=O | 4.78%
O=C(C1CCNCC1)N1CCN(c2ccccc2F)CC1 | 1.05%
Cc1c(S(=O)(=O)N2CCCC2)cc(C(=O)Nc2ccccc2F)n1C | 1.4%
Cc1nc2ccccc2c(=O)n1-c1ccc(F)c(NC(=O)c2ccccc2[N+](=O)[O-])c1 | 3.02%
CCOC(=O)C1(C)C=C(Nc2ccc(C(=O)O)c(O)c2)C(=O)N1c1ccccc1 (stereo unspecified) | -4.45%
COC(=O)c1c(C)[nH]c(C(=O)C(C)OC(=O)c2cccc(F)c2)c1C (stereo unspecified) | -2.46%
O=C1CCCC2=C1C(c1ccc(O)cc1)n1ncc(C(=O)Nc3ccccc3)c1N2 (stereo unspecified) | 1.67%
Cn1c(=O)c2ccc(C3CCN(C(=O)CN4CCCC4)C3)nc2n(C)c1=O (stereo unspecified) | -2.1%

Structure (SMILES) | inhibition
O=C(CN1CCCCC1)N[C@@H]1C[C@H]2Oc3ccccc3N[C@H]2[C@@H]1O | 3.93%
CC(=O)NC(Cc1ccccc1F)C(=O)NC1CCN(C(=O)C2CC2)CC1 (stereo unspecified) | 1.1%
COc1cccc(-n2nnc(-c3nnc(-c4ccccc4)o3)c2C)c1 | -29.9%
COc1ccc(C(=O)NC(C(=O)OCC(=O)c2ccc(C)cc2)C(C)C)cc1OC (stereo unspecified) | 3.56%
COc1ccccc1NS(=O)(=O)c1ccc2c(c1)C(=O)N(C)c1ncccc1O2 | 2.84%
CN(C(=O)Cn1c(=O)n(CCCC(=O)N2CCc3ccccc3C2)c(=O)c2ccccc21)C1CCCCC1 | -62.2%
COc1ccc(-c2nnc(SCC(=O)c3cc(C)ccc3C)o2)cc1OC | 9.96%
Cc1ccccc1CS(=O)(=O)Cc1ccc(C(=O)Nc2noc3ccccc23)o1 | 2.52%
O=C(NCC1CC1)c1ccc2ccc(N3CCN(c4ncccn4)CC3)n2c1 | -17.3%
Cc1cccc(C(C)C)c1NC(=O)c1ccc(OCc2ccccc2)cc1 | 0.214%
O=C(Nc1nc(-c2ccc3c(c2)CCN3C(=O)c2ccccc2F)cs1)c1cccnc1 | 26.5%
C/C=C(\C)C(=O)C(C)C1=CC(=O)C2=C(O[C@]3(C)CC[C@@H]4O[C@H](C(C)(C)O)CC[C@@]4(C)[C@@H]3C2)C1=O (stereo partly specified) | -44.6%
C=C1CCC2[C@](C)(CCC[C@]2(C)C(=O)OC)[C@H]1CCc1ccoc1C[N+](C)(C)Cc1ccccc1 (stereo partly specified) | 19.4%
O=C1NC2(CCN(C(=O)Cc3ccc(F)cc3)CC2)N=C1c1ccc(Cl)cc1 | -39.3%
O=C(C1CCN(c2cnc3nccnc3c2)CC1)N1CCN(C2CCCCC2)CC1 | -29.4%
COc1ccccc1CN1C[C@@H]2C[C@@H](O)CN2C[C@@H]1Cc1ccccc1 | -13%
Cc1cccc(CNC(=O)c2ccc3c(c2)NC(=O)C2CCC(=O)N32)c1 (stereo unspecified) | 1.1%
CN(C)CCNC(=O)c1ccc2ccc(N(C)CC3CC3)n2c1 | -3.23%
